# Measured values as given in article PMC11062922 (Nature Chemical Biology, 2023).
# Where two headings read alike, the source gives them in different places.
# Legend:
# Set-up in all cases: species or system human, MV4-11 + K-562 + COLO205 + SK-N-BE2 + OVCAR-8
# DCTPP1 = settings: read-out: apparent Kd, n = 1
# PIK3CA = settings: read-out: apparent Kd, compound concentrations: 100 nM and 1000 nM (sheet 'Samples'), n = 1
# IRAK3 = settings: read-out: apparent Kd, compound concentrations: 100 nM and 1000 nM (sheet 'Samples'), n = 1
# ADCK1 = settings: read-out: apparent Kd, compound concentrations: 100 nM and 1000 nM (sheet 'Samples'), n = 1
# COX5A = settings: read-out: apparent Kd, n = 1
# BRAF = settings: read-out: apparent Kd, compound concentrations: 100 nM and 1000 nM (sheet 'Samples'), n = 1
# CDK2 = settings: read-out: apparent Kd, compound concentrations: 100 nM and 1000 nM (sheet 'Samples'), n = 1
# CDK5 = settings: read-out: apparent Kd, compound concentrations: 100 nM and 1000 nM (sheet 'Samples'), n = 1
# LIMK2 = settings: read-out: apparent Kd, compound concentrations: 100 nM and 1000 nM (sheet 'Samples'), n = 1
# TESK1 = settings: read-out: apparent Kd, compound concentrations: 100 nM and 1000 nM (sheet 'Samples'), n = 1
# TNIK = settings: read-out: apparent Kd, compound concentrations: 100 nM and 1000 nM (sheet 'Samples'), n = 1
# STK16 = settings: read-out: apparent Kd, compound concentrations: 100 nM and 1000 nM (sheet 'Samples'), n = 1
# ABCD3 = settings: read-out: apparent Kd, n = 1
# ADRBK1 = settings: read-out: apparent Kd, n = 1
# STK3 = settings: read-out: apparent Kd, n = 1
# PTK2B = settings: read-out: apparent Kd, compound concentrations: 100 nM and 1000 nM (sheet 'Samples'), n = 1
# PTK2 = settings: read-out: apparent Kd, compound concentrations: 100 nM and 1000 nM (sheet 'Samples'), n = 1
# PYGL = settings: read-out: apparent Kd, compound concentrations: 100 nM and 1000 nM (sheet 'Samples'), n = 1
# MAPK10 = settings: read-out: apparent Kd, n = 1
# CDK1 = settings: read-out: apparent Kd; compound concentrations: 100 nM and 1000 nM (sheet 'Samples'), CATDS: 1.4820123571840101E-2; n = 1
# [1] = compound concentrations:100 nM and 1000 nM (sheet 'Samples')
compound,measurement,setting,value
O=C1N=C(NCCc2cccc(Cl)c2)S/C1=C\c1ccc2ncccc2c1 [RO4509201-000],potency estimated from few doses,"DCTPP1; compound concentrations: 100 nM and 1000 nM (sheet 'Samples'), CATDS: 5.6638769409894603E-2",1590 nM
same,potency estimated from few doses,PIK3CA; CATDS: 0.11246138422507899,274 nM
COc1cc(Nc2nccc(N3CCC(NC(=O)C4COc5ccccc5O4)C3)n2)cc(OC)c1OC (stereo not shown) [GSK1379761A],potency estimated from few doses,IRAK3; CATDS: 0.29618099534974801,900 nM
COc1cccc(-n2ncc3c(N/N=C/c4ccc(C(=O)NCCN(C)C)cc4)ncnc32)c1.Cl [GW784307A],potency estimated from few doses,ADCK1; CATDS: 3.1344375728913298E-2,900 nM
same,potency estimated from few doses,"COX5A; compound concentrations: 100 nM and 1000 nM (sheet 'Samples'), CATDS: 2.84173796904106E-2",1280 nM
same,potency estimated from few doses,IRAK3; CATDS: 2.7757665118228601E-2,1410 nM
CC(C)c1nc(-c2cccc(NS(=O)(=O)c3ccccc3)c2)c(-c2ccnc(Nc3ccc4c(c3)CN(C)CC4)n2)s1 [GSK1649598A],potency estimated from few doses,BRAF; CATDS: 1.66184718911398E-2,621 nM
same,potency estimated from few doses,CDK2; CATDS: 1.6681675288379799E-2,614 nM
same,potency estimated from few doses,CDK5; CATDS: 2.0487115884267999E-2,353 nM
same,potency estimated from few doses,LIMK2; CATDS: 3.5211660098846E-2,116 nM
same,potency estimated from few doses,TESK1; CATDS: 9.9245429656874704E-2,24.2 nM
same,potency estimated from few doses,TNIK; CATDS: 1.2157872123198099E-2,2170 nM
CN1C(=O)c2ccccc2N(C)c2nc(Nc3cnn(C4CCNCC4)c3)ncc21 [XMD-17-51],potency estimated from few doses,STK16; CATDS: 1.46632885257346E-2,1360 nM
COc1cc(Nc2ccnc3cc(-c4ccncc4)ccc23)cc(OC)c1OC.Cl [GW494610A],potency estimated from few doses,TESK1; CATDS: 2.92896642952412E-2,549 nM
same,potency estimated from few doses,TNIK; CATDS: 2.73925679017063E-2,689 nM
CCc1nc(-c2cccc(N(C)S(=O)(=O)c3ccccc3)c2)c(-c2ccnc(Nc3ccc(N4CCN(C(C)=O)CC4)nc3)n2)s1 [GSK1645895A],potency estimated from few doses,"ABCD3; compound concentrations: 100 nM and 1000 nM (sheet 'Samples'), CATDS: 0.16057119825567601",1310 nM
COc1ccccc1CNC1=NC(=O)/C(=C/c2ccc3ncccc3c2)S1 [RO4503315-000],potency estimated from few doses,"DCTPP1; compound concentrations: 100 nM and 1000 nM (sheet 'Samples'), CATDS: 6.8298728287036994E-2",1390 nM
Cc1cccc(Nc2nc(NCCN)ncc2C(N)=O)c1 [GSK1292139B],potency estimated from few doses,TNIK; CATDS: 7.7542557386304695E-2,1140 nM
CS(=O)(=O)Cc1ccc(Nc2nccc(-c3c(-c4cccc(NC(=O)C5CCCCC5)c4)nn4ncccc34)n2)cc1 [GSK350559A],potency estimated from few doses,ABCD3; [1],1580 nM
same,potency estimated from few doses,ADRBK1; [1],1690 nM
same,potency estimated from few doses,STK3; [1],1920 nM
Nc1nc(-c2ccc3c(N)n[nH]c3c2)cc(N2CCCCC2)n1 [GSK2228768A],potency estimated from few doses,COX5A; [1],1060 nM
same,potency estimated from few doses,DCTPP1; [1],1720 nM
COc1ccc(-n2cnc3c(N)ncnc32)cc1 [SKF-97236],potency estimated from few doses,"ABCD3; compound concentrations: 100 nM and 1000 nM (sheet 'Samples'), CATDS: 0.13687794544238399",1490 nM
CS(=O)(=O)CCNCc1ccc(-c2ccc3ncnc(Nc4ccc(OCc5cccc(F)c5)c(C(F)(F)F)c4)c3c2)o1 [GW576484X],potency estimated from few doses,"ABCD3; compound concentrations: 100 nM and 1000 nM (sheet 'Samples'), CATDS: 5.3363712768055301E-2",1700 nM
Cl.Oc1cccc(Nc2ccnc3cc(-c4ccncc4)ccc23)c1 [GW494601A],potency estimated from few doses,TNIK; CATDS: 2.0441514499226199E-2,1280 nM
O=C1N=C(NCc2cccs2)SC1Cc1ccc2ncccc2c1 (stereo not shown) [RO4629078-000],potency estimated from few doses,PTK2B; CATDS: 1.78994015869859E-2,211 nM
same,potency estimated from few doses,PTK2; CATDS: 1.61758600761754E-2,250 nM
O=C1N=C(NCCc2ccccc2F)S/C1=C\c1ccc2ncccc2c1 [RO4498483-000],potency estimated from few doses,PIK3CA; CATDS: 0.16167463298299301,268 nM
NC(=O)c1cccc(Nc2nccc(Nc3cccc4[nH]ncc34)n2)c1 [GW782612X],potency estimated from few doses,IRAK3; CATDS: 4.1377048408479999E-2,891 nM
O=C1N=C(NCc2ccccc2Cl)S/C1=C\c1ccc2ncccc2c1 [RO4506917-000],potency estimated from few doses,PIK3CA; CATDS: 0.16964202934765399,283 nM
Cl.Cl.Cl.c1ccc(Oc2ccc(Nc3ccnc4cc(-c5ccc(CN6CCNCC6)o5)ccc34)cc2)nc1.c1ccc(Oc2ccc(Nc3ccnc4cc(-c5ccc(CN6CCNCC6)o5)ccc34)cc2)nc1 [GW567142A],potency estimated from few doses,PYGL; CATDS: 1.6934358184527699E-2,2080 nM
same,potency estimated from few doses,TNIK; CATDS: 1.6971599300490501E-2,2060 nM
COc1ccc(Nc2nccc(N3CCC(NC(=O)Nc4ccc5c(c4)OCO5)C3)n2)cc1 (stereo not shown) [GSK1379745A],potency estimated from few doses,"ABCD3; compound concentrations: 100 nM and 1000 nM (sheet 'Samples'), CATDS: 3.9996680208342399E-2",1500 nM
same,potency estimated from few doses,"MAPK10; compound concentrations: 100 nM and 1000 nM (sheet 'Samples'), CATDS: 3.9230525665234099E-2",1570 nM
same,potency estimated from few doses,PYGL; CATDS: 3.8130802338003297E-2,1670 nM
same,potency estimated from few doses,TESK1; CATDS: 7.4775560770701202E-2,510 nM
CCn1cc(-c2ccnc3[nH]c(-c4cccc(CN(C)C)c4)cc23)c(-c2ccc(NC(=O)N(C)C)cc2)n1 [GSK1070916],potency estimated from few doses,ABCD3; [1],1970 nM
O=C1N=C(NCCc2ccccn2)S/C1=C\c1ccc2ncccc2c1 [RO4508346-000],potency estimated from few doses,STK16; CATDS: 6.4775104376565806E-2,2150 nM
COc1cc(Nc2nccc(N3CCC(NC(=O)c4cccc(C#N)c4)C3)n2)cc(OC)c1OC (stereo not shown) [GSK1379751A],potency estimated from few doses,IRAK3; CATDS: 0.26615341135904602,510 nM
CC(=O)N1CCN(c2ccc(Nc3nccc(-c4sc(C(C)C)nc4-c4cccc(NS(=O)(=O)c5ccccc5)c4)n3)cn2)CC1 [GSK1645872A],potency estimated from few doses,"ADRBK1; compound concentrations: 100 nM and 1000 nM (sheet 'Samples'), CATDS: 2.7359704437324502E-2",943 nM
same,potency estimated from few doses,BRAF; CATDS: 3.03150696001999E-2,721 nM
same,potency estimated from few doses,CDK2; CATDS: 2.76064563935246E-2,919 nM
same,potency estimated from few doses,CDK5; CATDS: 3.88696390995786E-2,420 nM
same,potency estimated from few doses,LIMK2; CATDS: 4.5143474402307197E-2,319 nM
CC(C)c1nc(-c2cccc(NS(=O)(=O)c3c(F)cccc3F)c2)c(-c2ccnc(Nc3ccc(N4CCOCC4)nc3)n2)s1.Cl [GSK1723980B],potency estimated from few doses,BRAF; CATDS: 2.6842704761094599E-2,243 nM
same,potency estimated from few doses,CDK1,1580 nM
same,potency estimated from few doses,CDK2; CATDS: 1.87425082345213E-2,614 nM
same,potency estimated from few doses,CDK5; CATDS: 2.2922403030908301E-2,350 nM
same,potency estimated from few doses,LIMK2; CATDS: 2.58899611952562E-2,263 nM
same,potency estimated from few doses,TESK1; CATDS: 3.6756821103285202E-2,132 nM
Fc1ccc(-c2c(-c3ccncc3)[nH]c3nccnc23)cc1 [RO1155697-000],potency estimated from few doses,MAPK10; [1],869 nM
CN1CCN(Cc2ccc(NC(=O)Nc3ccc(N(C)c4ccnc(Nc5ccc(CS(C)(=O)=O)cc5)n4)cc3)cc2)CC1.Cl [GW827654A],potency estimated from few doses,ADCK1; CATDS: 3.6113243316098803E-2,1520 nM
O=S(=O)(CCOCc1ccc(-c2ccc3ncnc(Nc4ccc(OCc5cccc(F)c5)c(Cl)c4)c3c2)o1)c1ccccc1 [GW615311X],potency estimated from few doses,"MAPK10; compound concentrations: 100 nM and 1000 nM (sheet 'Samples'), CATDS: 3.14341615066977E-2",1070 nM
same,potency estimated from few doses,"STK3; compound concentrations: 100 nM and 1000 nM (sheet 'Samples'), CATDS: 2.3351352966808198E-2",2070 nM
CN1CCc2ccc(Nc3nccc(-c4c(-c5cccc(NC(=O)c6c(F)cccc6F)c5)nc5ccccn45)n3)cc2C1.Cl [GSK1010829B],potency estimated from few doses,"STK3; compound concentrations: 100 nM and 1000 nM (sheet 'Samples'), CATDS: 3.0039466965453999E-2",2170 nM
CNC(=O)c1ccccc1Nc1nc(Nc2cccc(CS(C)(=O)=O)c2)ncc1C.O=CO [GSK1520489A],potency estimated from few doses,IRAK3; CATDS: 6.3642542209879499E-2,16.2 nM
same,potency estimated from few doses,"MAPK10; compound concentrations: 100 nM and 1000 nM (sheet 'Samples'), CATDS: 1.2611209241053301E-2",502 nM
same,potency estimated from few doses,PTK2B; CATDS: 2.8071916989063601E-2,65.5 nM
same,potency estimated from few doses,PTK2; CATDS: 4.2767285410469903E-2,30.2 nM
same,potency estimated from few doses,STK16; CATDS: 2.3983880535388601E-2,91.1 nM
